Test results reported in PubChem BioAssay AID1233 (SRMLSC, 2008).
Entries with a potency or affinity are not part of this list. Values without a mark were called inactive.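 How the source made its calls: active means a dose-response curve fit returns a half-maximal inhibitory concentration, extrapolated values included; inactive means the fit returns no such concentration.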

What follows are compounds tested against HMG-CoA reductase [Enterococcus faecalis] (UniProt Q9FD70) (assay: inhibitors of E. faecalis class II HMGR, confirmation, biochemical, Enterococcus faecalis (AID 1233;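 further: 0% = full reaction carrier wells and 100% = background wells lacking mevalonate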)). Conditions: purified E. faecalis HMGR, NADPH absorbance 340 nm kinetics; series mostly up to 100 µM; inhibition: at the top concentration.

Compound	inhibition
Cc1ccsc1C(=O)C1CCCN(Cc2cc(F)ccc2-n2cccn2)C1 (stereo not drawn)	-5.9%
CCOC(=O)C1CCN(C(=O)c2c(-c3ccccc3)noc2C)CC1	-3.39%
CCC1CCCCN1C(=O)CCn1ccnc1 (stereo not drawn)	-0.41%
CCCOP(=O)(OCCC)c1nc(-c2ccccc2)oc1NCc1ccccc1	0.1%
COc1ccc(CSc2nnnn2C)cc1[N+](=O)[O-]	-1.1%
CCOC(=O)c1ccc(N(C(=O)c2cnccn2)C(C(=O)NC2CCCCC2)c2cn(C)nc2C)cc1 (stereo not drawn)	-9.54%
Cc1cnc(NC(=O)CSc2nnc(-c3ccc(Cl)cc3Cl)n2N)s1	1.88%
CC1(C)CNC(=O)c2sc(NC(=O)c3ccccc3)nc2C1	-0.14%
Cc1ccsc1/C=C1/NC(=O)N(Cc2ccc(F)cc2)C1=O	-7.22%
Cc1ccc(S(=O)(=O)N2CCCC(C(=O)NCCCN3CCCCC3C)C2)cc1 (stereo not drawn)	-0.54%
CCOC(=O)c1c(C)nc2ccc(C)cn12	-4.75%
O=C(COc1ccccc1C(=O)N/N=C\c1ccc(O)c(O)c1)N/N=C/c1ccc(O)c(O)c1	4.43%
O=C(Nc1cccc(Br)c1)c1ccc2nc(N3C(=O)CCC3=O)sc2c1	-0.95%
Cc1ccccc1Nc1nc(N)nc(CN2CCN(Cc3ccc4c(c3)OCO4)CC2)n1	-8.07%
COc1ccc(N2C(=O)C3C4C=CC(C5CC45)C3C2=O)c([N+](=O)[O-])c1 (stereo not drawn)	-1.92%
CC(=O)Nc1ccc(Cc2nc3ccccc3[nH]2)cc1	-3.93%
COc1cccc(NC(=O)c2ccc3snnc3c2)c1	-9.19%
Cc1cccc(C(=O)N2CCC(=O)N(C(COCc3ccccc3)Cc3ccccc3)CC2)c1 (stereo not drawn)	-2.57%
